PubChem BioAssay (NCATS)
Results filed as inconclusive are left out. Calls of active or inactive are those of the source. Unless noted, calls come from the whole dose curve; as a rule, active = well fitted curve in the direction sought with a large enough effect; inconclusive = small, poorly fitted or top-dose-only effect, or another doubt; inactive = no such curve, though single readings can be large; an effect the other way counts as inactive or inconclusive.

How the values were obtained:
[1] = Cell Viability - Mesenchymal (AID 546);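 note: cells exposed to compound for 40 hours before reading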
How it was run: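 Human renal mesenchymal cells (glomerulus-derived), 1000 cells/well, 5 hr 37 °C pre-incubation; compound 40 hr, 37 °C; CellTiter-Glo, 20 min RT; luminescence; AC50 via Hill equation.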

[2] = Cellular Toxicity (caspase-3) HepG2 (AID 654);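 note: cells exposed to compound for 16 hours before reading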
How it was run: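 Caspase 3/7 activation in HepG2 is measured as rising luminescence after a 16 hr treatment at 37 °C. Values are scaled between DMSO basal and 100 uM tamoxifen, and AC50 is fitted with the Hill equation.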

[3] = Cellular Toxicity (caspase-3) Jurkat (AID 655);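 note: cells exposed to compound for 16 h at 37 °C before reading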
How it was run: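 Caspase 3/7 activation is scored as increased luminescence in Jurkat cells cultured with compound for 16 hours in complete medium. AC50 values come from Hill fits of qHTS concentration-response data normalized to DMSO and 100 uM tamoxifen controls.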

[4] = Cellular Toxicity (caspase-3) HUV-EC-C (AID 656)
How it was run: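 Read-out: luminescence proportional to caspase 3/7 activity, measured 20 min after adding Caspase-Glo 3/7 reagent. Cells (HUV-EC-C) had received compound for 16 hr at 37°C. Increases relative to DMSO and 100 uM tamoxifen gave concentration-response AC50 values.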

[5] = Cellular Toxicity (caspase-3) SHSY5Y (AID 657);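 note: cells exposed to compound for 16 hours at 37 °C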
How it was run: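 Cells plated and incubated 5 h at 37 °C, dosed over a concentration range, incubated 16 h, then given Caspase-Glo 3/7 reagent for 1 h at room temperature before luminescence reading. Staurosporine (10 uM) defined full stimulation.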

[6] = Cellular Toxicity (caspase-3) BJ (AID 658)
How it was run: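 qHTS, BJ fibroblasts, 1000 cells/well; 5 hr preincubation, 16 hr compound, 37 °C; Caspase-Glo 3/7 reagent, 1 hr RT; luminescence. DMSO = 0%, 10 uM staurosporine = 100%. Hill-equation AC50.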

[7] = Cellular Toxicity (caspase-3) MRC-5 (AID 659)
How it was run: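 MRC-5 fibroblasts, 1500/well; 16 h cpd, 37 °C; Caspase-Glo 3/7, 1 h RT; lumi read. Norm: DMSO = 0%, 10 uM staurosporine = 100%. Hill-fit AC50 from qHTS conc-response.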

[8] = Cellular Toxicity (caspase-3) Mesangial (AID 660);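 note: cells exposed to compound for 16 h before the caspase read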
How it was run: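 Seed cells derived from normal human renal glomeruli, incubate 5 h, add compounds across concentrations and incubate 16 h at 37 °C. Caspase 3/7 activation is then quantified by luciferase light, with AC50 derived by Hill modeling.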

[9] = Cellular Toxicity (caspase-3) SK-N-SH (AID 661)
How it was run: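 Cells were seeded and incubated 5 hr at 37 °C, dosed with compound over a concentration range for 16 hr, then given Caspase-Glo 3/7 reagent for 1 hr at room temperature before luminescence reading.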

[10] = molecular target: 3',5'-cyclic-AMP phosphodiesterase 4B (Homo sapiens) (UniProt Q07343); assay: qHTS Assay for Inhibitors of PDE-IV (AID 607; active = well fitted activation curve with a large enough effect in the main read-out, with a control signal flat, not every such curve was filed as active)
Chain of 3',5'-cyclic-AMP phosphodiesterase 4B (Homo sapiens) (Q07343 whole entry, looked up): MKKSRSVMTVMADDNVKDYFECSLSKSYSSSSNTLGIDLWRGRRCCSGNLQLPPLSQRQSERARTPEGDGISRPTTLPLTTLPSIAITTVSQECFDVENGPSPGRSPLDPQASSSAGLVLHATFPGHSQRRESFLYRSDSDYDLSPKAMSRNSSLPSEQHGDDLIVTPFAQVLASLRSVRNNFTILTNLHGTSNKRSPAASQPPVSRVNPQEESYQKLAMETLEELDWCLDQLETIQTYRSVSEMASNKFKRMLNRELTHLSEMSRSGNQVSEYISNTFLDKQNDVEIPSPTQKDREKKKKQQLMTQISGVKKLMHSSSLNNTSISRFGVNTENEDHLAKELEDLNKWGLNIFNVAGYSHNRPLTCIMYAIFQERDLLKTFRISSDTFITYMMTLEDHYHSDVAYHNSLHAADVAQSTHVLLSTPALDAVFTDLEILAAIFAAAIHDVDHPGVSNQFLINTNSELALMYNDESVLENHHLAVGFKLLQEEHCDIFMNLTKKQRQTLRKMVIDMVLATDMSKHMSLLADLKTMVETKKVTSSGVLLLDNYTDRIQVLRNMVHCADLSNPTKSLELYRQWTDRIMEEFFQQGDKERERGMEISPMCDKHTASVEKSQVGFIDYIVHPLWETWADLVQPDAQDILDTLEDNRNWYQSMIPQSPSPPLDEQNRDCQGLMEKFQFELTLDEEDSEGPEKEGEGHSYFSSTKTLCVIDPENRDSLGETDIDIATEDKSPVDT
How it was run: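 HEK293 ACTOne cells with CNG channel (1000/well), endogenous PDE4; membrane potential dye, compounds up to 22.9 uM final. Fluorescence Ex 535/Em 590; RO 20-1724 (100 uM final) as reference.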

Measured: outcome

COc1ccc(O)cc1
not listed: [10]
inactive: all other assays above

CCCCOC(=O)c1ccc(N)cc1
inactive: all assays above

CC(=O)Nc1ccccc1
not listed: [10]
inactive: all other assays above

CC(=O)Nc1cccc(O)c1
not listed: [10]
inactive: all other assays above

O=C1c2cccc(O)c2C(=O)c2c(O)cccc21
not listed: [10]
inactive: all other assays above

CC(=O)Nc1ccc(C(=O)O)cc1
not listed: [10]
inactive: all other assays above

Cc1ncc(CO)c(CN)c1O
inactive: [10]

CC1CC(OC(=O)c2ccccc2O)CC(C)(C)C1 (centres undefined)
not listed: [10]
inactive: all other assays above

CCCC(O)C(CC)CO (centres undefined)
not listed: [10]
inactive: all other assays above

CCN(CC)C(=O)c1cccc(C)c1
not listed: [10]
inactive: all other assays above

O=C1C(c2[nH]c3ccccc3c2O)=Nc2ccccc21
not listed: [10]
inactive: all other assays above

Nc1ccc(S(=O)(=O)c2ccc(N)cc2)cc1
inactive: all assays above

O=C(O)CCCCC1CCSS1 (centres undefined)
not listed: [10]
inactive: all other assays above

O=C(Cn1ccnc1[N+](=O)[O-])NCCO
inactive: [10]

Cc1cc(=O)[nH]c(=S)[nH]1
not listed: [10]
inactive: all other assays above

NCc1ccc(S(N)(=O)=O)cc1
inactive: [10]

Cc1c(N(C)C)c(=O)n(-c2ccccc2)n1C
inactive: all assays above

CCOC(=O)[C@H](CCc1ccccc1)N[C@@H](C)C(=O)N1CCC[C@H]1C(=O)O
inactive: [10]

CCCCCCCC(=O)OCC(COC(=O)CCCCCCC)OC(=O)CCCCCCC
not listed: [10]
inactive: all other assays above

NC(N)=NCCN1CCCCCCC1
inactive: [10]

C=CCNC(N)=S
not listed: [10]
inactive: all other assays above

FC(F)(F)C(Cl)Br (centres undefined)
not listed: [10]
inactive: all other assays above

O=C(c1ccccc1)C(O)c1ccccc1 (centres undefined)
not listed: [10]
inactive: all other assays above

Cc1cc(C)nc(NS(=O)(=O)c2ccc(N)cc2)n1
inactive: all assays above

CC(=O)SC[C@@H](Cc1ccccc1)C(=O)NCC(=O)OCc1ccccc1
inactive: [10]

CC(=O)OCC(COC(C)=O)OC(C)=O
not listed: [10]
inactive: all other assays above

CCCCCC(N)=O
not listed: [10]
inactive: all other assays above

CC(=O)NS(=O)(=O)c1ccc(N)cc1
inactive: all assays above
